IMPase cell inh = qHTS Assay for Identifying the Cell-Membrane Permeable IMPase Inhibitors; Inositol monophosphatase 1 (Rattus norvegicus), P97697; CHO-M1 cells, IP1 accumulation, HTRF TR-FRET ratio; inhibition (IP1 accumulation), % at 46.1 µM; 120,000 tested, under 10 active; active means well fitted curve in the direction sought with a large enough effect in the signal ratio, not every such curve was filed as active; inconclusive means small, poorly fitted or top-dose-only effect, or a change in a side signal; inactive means no such curve, though single readings can be large or run the other way; the % refers to the signal ratio;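 further: cells stimulated with carbachol in lithium chloride buffer; higher means more IMPase inhibition seen as more IP1 and lower FRET ratio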
Target sequence (P97697 whole entry, looked up): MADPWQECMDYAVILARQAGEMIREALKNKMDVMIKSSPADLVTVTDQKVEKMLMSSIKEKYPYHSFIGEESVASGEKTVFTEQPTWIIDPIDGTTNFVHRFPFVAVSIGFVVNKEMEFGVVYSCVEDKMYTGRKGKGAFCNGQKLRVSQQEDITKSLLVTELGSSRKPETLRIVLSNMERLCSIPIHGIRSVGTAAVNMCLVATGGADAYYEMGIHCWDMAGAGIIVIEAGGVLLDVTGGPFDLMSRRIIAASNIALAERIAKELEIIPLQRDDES
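Cellular IMPase inhibition is scored as a rise in cytosolic IP1, detected by competitive TR-FRET between d2-labelled IP1 and a europium anti-IP1 antibody. M1-expressing CHO cells were stimulated with carbachol for 30 min at 37C, with lithium (50 mM LiCl) present in the buffer.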
NPSR antagonist = qHTS Assay for Antagonists of the Neuropeptide S Receptor: cAMP Signal Transduction | 220,000 tested, 1% active | Potency, µM (series often up to 38.3 µM), actives largely listed as inhibitors | Q6W5P4 | CHO-NPSR cells, cAMP TR-FRET, antagonist mode; further: nearly all actives have a fitted effect of over 50% in size
Target sequence (Q6W5P4 whole entry, looked up): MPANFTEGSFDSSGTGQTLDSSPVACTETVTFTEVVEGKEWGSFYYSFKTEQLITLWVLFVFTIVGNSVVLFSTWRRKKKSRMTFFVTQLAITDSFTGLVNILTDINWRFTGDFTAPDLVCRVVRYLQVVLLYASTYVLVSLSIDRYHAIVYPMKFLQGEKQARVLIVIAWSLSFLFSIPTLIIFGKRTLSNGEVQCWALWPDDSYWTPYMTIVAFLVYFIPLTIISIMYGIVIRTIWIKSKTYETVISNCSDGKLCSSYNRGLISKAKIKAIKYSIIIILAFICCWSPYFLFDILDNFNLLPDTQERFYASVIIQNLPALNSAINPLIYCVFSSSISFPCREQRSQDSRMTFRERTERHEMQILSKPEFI
IMPase Li cell = qHTS Assay for Identifying the Cell-Membrane Permeable IMPase Inhibitors: Potentiation with Lithium; 210,000 tested, 0.35% active; AID 1457, 2008; Potency, µM (titrated, usually from 59.4 µM), actives largely listed as inhibitors; CHO-M1 cells, IP1 TR-FRET (IP-One), carbachol + lithium;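 further: IP1 builds up when IMPase is blocked and the TR-FRET signal falls; nearly all actives have a fitted effect of over 50% in size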
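Concentration–response in CHO-M1 cells, lithium-potentiated; 30 min at 37C. IP1 detected by competitive TR-FRET after 10 min lysis at RT. Hill-fitted AC50.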
Numbers stand for hits; n = inactive; u = inconclusive; x = no result given; [ ] = remark or other dose. Shown is part of a subset that was picked to be rich in hits. Unless noted, the call rests on the fitted dose curve; in most records, active means well fitted curve in the direction sought with a large enough effect; inconclusive means small, poorly fitted or top-dose-only effect, or another doubt; inactive means no such curve, though single readings can be large; an effect the other way counts as inactive or inconclusive.

SMILES | IMPase cell inh | NPSR antagonist | IMPase Li cell
CCOC(=O)CSc1nc2cc(OCC)ccc2cc1C#N | n | n | u
COc1ccc(-n2c(=O)c(-c3ccc(Cl)cc3)nc3cnc(N(C)C)nc32)cc1 | x | x | 2.8µM
COc1ccc(-c2noc(-c3ccccc3Cl)n2)cc1OC | n | n | 8.9µM
CCOC(=O)C1CCCN(c2ccc(NC(=O)c3snc4c(=O)[nH]c(C)nc34)cc2)C1 (centres undefined) | n | n | n
Oc1c(Br)cc(Br)cc1CN(Cc1cc(Br)cc(Br)c1O)C1CCCCC1 | x | x | n
COc1ccc(C2c3c(ncn(CCCN4CCOCC4)c3=N)Oc3ccc4ccccc4c32)cc1OC (centres undefined) | x | 10µM | x
CCOC(=O)C1CCCN(c2ccc(NC(=O)c3snc4c(=O)[nH]cnc34)cc2)C1 (centres undefined) | n | 16µM | n
COc1ccc(-c2noc(-c3cccc(Cl)c3)n2)cc1OC | x | n | n
O=[N+]([O-])c1ccc(N=Nc2c(Cl)cc(O)cc2Cl)cc1 | x | 7.9µM | x
CC(=O)O[C@]1(C(C)=O)CC[C@H]2[C@@H]3C=C(Cl)C4=CC(=O)CC[C@]4(C)[C@H]3CC[C@@]21C | x | 5µM | n
CCc1cc2c(=O)c(-c3nc4ccccc4[nH]3)coc2c(CN2CCCCC2C)c1O (centres undefined) | x | n[7.67 µM] | x
Cc1cc(NC(=O)CSc2nc(C(C)C)nc3ccccc23)no1 | n | n | 12.6µM
CCCC[S@@](=N)(=O)CC[C@@H](N)C(=O)O | n | x | x
CN(C)CCN(C(=O)c1ccc(S(=O)(=O)N(C)c2ccccc2)cc1)c1nc2cc3c(cc2s1)OCCO3 | x | n | x
CCOc1ccc(C2/C(=C(/O)c3ccc(F)cc3)C(=O)C(=O)N2CCCN(C)C)cc1 (centres undefined) | n | n | n
Cc1cc(NC(=O)CSc2ccccc2)no1 | n | n | n
Cc1nc(NC(=O)c2ccc(OCC(C)C)cc2)sc1Cc1ccc2c(c1)OCO2 | x | n | n
COc1ccccc1Nc1nc2ccc(Cl)cc2nc1-n1nc(C)cc1C | n | x | x
Cc1sc2ncnc(SCC(=O)N(C)C3CCS(=O)(=O)C3)c2c1C (centres undefined) | x | n | n
COc1ccc(Cn2c3nc4ccccc4nc3c3c(=O)n(Cc4ccco4)c(C)nc32)cc1 | n | n | n
Cn1cccc1C(=O)C(=O)Nc1cc(Cl)cc(Cl)c1 | n | n | 14µM
COC(=O)N[C@@H](CCc1ccccc1)/C(C(=O)OC)=C(\C)NCc1ccccc1 | x | x | n
CCCCC[C@H](CC(=O)NO)C(=O)N[C@@H](C(=O)N1CCC[C@H]1CO)C(C)C | n | x | x
NC(=O)NC(=O)[C@H]1CCCC[C@@H]1C(=O)O | x | x | n
O=Cc1s/c(=N\S(=O)(=O)c2ccccc2)n(CCCCl)c1Cl | x | 10µM | n
SMILES | IMPase cell inh | NPSR antagonist | IMPase Li cell
CCOc1ccc(/C(O)=C2/C(=O)C(=O)N(CCOCCO)C2c2ccccn2)cc1 (centres undefined) | u | n | 8.9µM
C1CCN(CC[C@@H]2CCCCN2)CC1 | x | x | n
COc1ccccc1CNC(=O)CSc1nc(N)c(C#N)c(-c2cccs2)c1C#N | n | n | 3.55µM
CC(C)c1ccc2c(c1)CC[C@H]1[C@@](C)(CN)CCC[C@@]21C | x | x | n
CC(=O)c1cc2cc(O)ccc2o1 | n | n | 11µM
Cc1nc(N[C@@H](Cc2c[nH]c3ccccc23)C(=O)O)c2oc3ccccc3c2n1 | n | n | 11.2µM
COc1cc(O)ccc1-c1nc2ccc(Br)cn2c1Nc1ccccc1C | n | x | x
COCC(=O)N1CCC2(CC1)CCN(c1cccc(-c3ccccc3)c1)CC2 | x | x | n
CC1=C(C(=O)OCCOc2ccccc2)C(c2ccsc2)NC(=O)N1C (centres undefined) | x | n | n
Oc1cccc2ccc(SSc3ccc4cccc(O)c4n3)nc12 | x | x | n
CNC(=O)[C@H]1O[C@H](n2cnc3c(NCc4cccc(I)c4)ncnc32)[C@@H](O)[C@@H]1O | n | x | n
Cc1ccc2cc(C#N)c(SCC(=O)NNC(=O)Cc3ccccc3)nc2c1 | x | 7.94µM | 12.6µM
CCCc1nc(Nc2nc3ccccc3o2)nc(C)c1C(=O)OCC | n | u | n
CN(C)c1ccc(NC2=C(Cl)C(=O)c3ccccc3C2=O)cc1 | x | u | n
O=C(O)CN(CCN(CC(=O)O)CC(=O)O)CC(=O)O.[Mn] | x | x | n
N#C/C(=C\c1ccc([N+](=O)[O-])o1)c1nc2ccccc2[nH]1 | n | 4µM | n
CCOc1ccc2cc(C#N)c(SCC(=O)NC(C)CC)nc2c1 (centres undefined) | u | 6.31µM | 3.55µM
COCCCn1cnc2c(c1=O)c1nc3ccccc3nc1n2-c1ccc(C)cc1 | n | n | n
CCCCCC(=O)O[C@@]1(C(C)=O)CCC2C3CCC4=CC(=O)CC[C@@]4(C)C3CC[C@]21C (some centres undefined) | x | x | n
N#Cc1c(N)nc(SCC(=O)NCc2ccc3c(c2)OCO3)c(C#N)c1-c1cccs1 | n | n | n
N#Cc1cccc(NC(=O)N2CCC3(CC2)CCN(C(=O)c2csnn2)CC3)c1 | x | x | 11µM
COc1c(O)ccc2c1CN1CCc3cc4c(cc3[C@@H]1C2)OCO4 | x | x | n
O=C(Nc1ccc2ccccc2c1)c1cnccn1 | n | n | n
N#Cc1cccc(NC(=O)N2CCCC3(CCN(C(=O)c4csnn4)CC3)C2)c1 | x | x | n
CCOc1cccc2sc(N(CCCN(C)C)C(=O)c3ccc(S(=O)(=O)N(C)c4ccccc4)cc3)nc12 | x | 10µM | n
SMILES | IMPase cell inh | NPSR antagonist | IMPase Li cell
Cc1ccc(-c2nn(-c3ccccc3)cc2/C=C2\SC(=S)N(CC(=O)O)C2=O)cc1 | x | 13µM | x
C/C(=N\NC(=S)NC1CCCCC1)c1cccs1 | x | n | n
OC[C@@H]1O[C@H](O)[C@@H](Cl)[C@H](O)[C@@H]1O | n | x | x
O=C(O)C1CCC(Cn2c(SCc3cc(=O)n4cc(Br)ccc4n3)nc3ccsc3c2=O)CC1 (centres undefined) | x | 7.9µM | 10µM
CCc1cccc(NC(=O)Cn2c(=O)n(CC3CCC(C(=O)NCCc4ccccc4)CC3)c(=O)c3ccccc32)c1 (centres undefined) | n | x | x
Cc1ccc(-n2c(C)cc(C3N=C(N)Nc4nc5ccccc5n43)c2C)c(C)c1 (centres undefined) | n | 10µM | n
CCN(CC)S(=O)(=O)c1cc(-c2nnc(Nc3ccc(OC)c(C(N)=O)c3)c3ccccc23)ccc1C | n | x | x
Nc1nc(=O)c2[nH]cnc2n1O | x | x | n
CCOC(=O)CCCN | x | x | n
COC(=O)c1ccc(C(NC(=O)OCc2ccccc2)/C(I)=C/[C@@H](C)C(=O)Nc2ccccc2)cc1 (some centres undefined) | x | x | n
COc1ccccc1Nc1nc(NCC2CCCO2)c2ccccc2n1 (centres undefined) | x | n | n
Cn1cccc1C(=O)C(=O)Nc1ccc(Cl)cc1 | n | n | n
Cc1nc2c(c(=O)n1Cc1ccccc1Cl)c1nc3ccccc3nc1n2Cc1ccco1 | n | 12.6µM | n
CC1CN(c2ccc(S(=O)(=O)N3CCCC3)cn2)CC(C)O1 (centres undefined) | x | n | x
Cc1ccc2nc(/C(C#N)=C\c3ccc([N+](=O)[O-])o3)[nH]c2c1 | n | 10µM | n
CC(C)NS(=O)(=O)c1ccc(OCC(=O)N2CCN(c3ccccc3F)CC2)cc1 | n | x | x
C[C@](O)(c1ccccc1)c1nccc2ccccc12 | x | x | n
CCN=c1scc(-c2ccc(F)cc2)n1/N=C/c1ccccn1 | x | n | n
CC(=O)O[C@@]1(C(C)=O)CCC2C3C=C(Cl)C4=CC(=O)CC[C@]4(C)C3CC[C@]21C (some centres undefined) | x | x | n
CCOC(=O)c1cnc(Nc2nc3ccccc3o2)nc1CSC(=S)N(CC)CC | n | 0.5µM | n

Compound activity as filed in PubChem.
